Results on 15 molecules are retold here after PubChem BioAssay.

Each structure is given as a SMILES string. Activity calls are given as the source filed them.

Experiment [1] in a line: A549 cell viability effects, profiling panel, calcein-AM fluorescence, 48 h, basal (AID 1162). As to conditions: higher = more signal.
A short description of experiment [2]: adipocyte viability effects, profiling panel, cell-based, 3T3-L1 adipocytes, calcein-AM fluorescence, 48 h, basal (AID 1163). As to conditions: 3T3-L1 adipocytes viability, higher = more signal.
Experiment [3] can be described thus: HepG2 cell viability effects, profiling panel, calcein-AM fluorescence, 48 h, basal (AID 1164). The following applies: higher = more signal.
Experiment [4] in a line: MM1S cell viability effects, profiling panel, calcein-AM fluorescence, 48 h, basal (AID 1165).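 Note: viability of MM1S multiple myeloma cells under basal unstimulated conditions.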 The following applies: higher = more signal.
Experiment [5] can be described thus: basal RPMI8226 viability, no added stimulus, profiling panel, cell-based, calcein-AM fluorescence, 48 h, PK04 Diversity Set (AID 1166).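 Note: cells grown under basal conditions without added stimulus.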 As to conditions: RPMI8226 myeloma viability, higher = more signal.
Experiment [6] can be described thus: basal HepG2 mitochondrial membrane potential changes, profiling panel, cell-based, JC-1 fluorescence, 24 h, 100 nL compound (AID 1167). The following applies: higher = more signal.
Experiment [7] is described as follows: basal 3T3-L1 adipocyte mitochondrial potential changes, profiling panel, cell-based, JC-1 fluorescence, 3T3-L1 adipocytes, 24 h, 100 nL compound (AID 1168). As to conditions: JC-1 mitochondrial fluorescence, higher = more signal, called active from +8 up or from −8 down.
Experiment [8] in a line: basal RPMI8226 mitochondrial membrane potential changes, profiling panel, cell-based, JC-1 fluorescence, 24 h, 100 nL compound (AID 1169). As to conditions: RPMI8226 myeloma, JC-1 mitochondrial potential fluorescence, higher = more signal.
The nature of experiment [9]: basal MM1S mitochondrial membrane potential changes, profiling panel, cell-based, JC-1 fluorescence, 24 h, 100 nL compound (AID 1170). As to conditions: higher = more signal.
Experiment [10] in a line: A549 lung cancer cell viability effects, profiling panel, resazurin fluorescence, 24 h, PK04 Diversity Set (AID 1171). As to conditions: higher = more signal, called active from +8 up or from −8 down. For orientation: The colour change of resazurin is a common sign of viable cells or microbes.
Note: test concentration not given here.

On to `CN1C(=O)C2C=CC(C(O)C3CCCCC3)N(N(c3ccccc3)c3ccccc3)C2C1=O` (stereo not given), for which the z-score in experiment [1] was -0.42; in [2], -0.88; in [3], 0.149; in [4], 0.241; in experiment [5], -0.758; in experiment [6], -0.954. In addition, the z-score in experiment [7] was -1.2 (inactive); in [8], -0.361; in experiment [9] it was -0.365; in experiment [10], -0.361 (inactive).
In the case of `CC1(C)[C@@H]2CC(C(O)C3C=CC4C(=O)N(c5ccccc5)C(=O)C4N3Nc3ccccc3F)=C[C@@H]1C2` (stereo not given in full), the z-score in experiment [1] is 0.604; in experiment [2], -0.297; in experiment [3] it was -0.0679; in experiment [4] it was 0.848; in experiment [5] it was 0.219; in experiment [6], -0.424. For the same molecule, the z-score is -1.07 (inactive) in experiment [7], 0.157 in experiment [8], -1.41 in experiment [9] and 1.01 (inactive) in experiment [10].
`O=C1NC(=O)C2C1C=CC(C(O)c1ccc(-c3ccccc3)s1)N2Nc1ccccn1` (stereo not given): the z-score is -0.275 in experiment [1]; -0.456 in experiment [2]; -0.538 in [3]; -0.0747 in experiment [4]; -0.642 in [5]; -1.85 in experiment [6]. The z-score in [7] was -0.544 (inactive); in experiment [8], -0.115; in [9], -0.371; in [10], -0.842 (inactive).
As to `C=CCOC(=O)[C@@H]1[C@H]2C(=O)O[C@H](c3ccccc3)[C@H](c3ccccc3)N2[C@H](c2ccc(OCCOC(=O)[C@@H]3C[C@@H]4C(=O)N5CCC[C@H]5C(=O)N4[C@@H]3c3cccc(OCCO)c3)cc2)[C@@]12C(=O)Nc1ccc(I)cc12`, the z-score in experiment [1] was -0.283; in experiment [2], 0.584; in [3], -1.27; in experiment [4], -0.16; in experiment [5], 0.583; in experiment [6] it was -0.853. Further, the z-score in experiment [7] is 0.272 (inactive); in [8], -0.661; in [9], -0.984; in [10], 0.592 (inactive).
For `NC(=O)[C@@H]1[C@H]2C(=O)O[C@H](c3ccccc3)[C@H](c3ccccc3)N2[C@H](c2ccccc2OCCO)[C@@]12C(=O)Nc1ccc(C#CCCO)cc12`, the z-score was 0.888 in [1]; 1.27 in [2]; 0.133 in experiment [3]; 0.448 in experiment [4]; -3.68 in experiment [5]; -0.945 in experiment [6]. Further, the z-score was 0.783 (inactive) in [7], -1.11 in experiment [8], 0.068 in [9] and 0.461 (inactive) in [10].
In the case of `N#Cc1ccc(NN2C(C(O)c3ccco3)C=CC3C(=O)N(c4ccccc4)C(=O)C32)cc1` (stereo not given), the z-score in [1] was -0.121; in experiment [2], -0.908; in [3], 1.26; in experiment [4], -0.372; in experiment [5], -0.197; in experiment [6], -0.764. The z-score in experiment [7] is -0.829 (inactive); in [8] it was 0.45; in experiment [9], 0.121; in [10] it was -0.2 (inactive).
Consider `O=C1NC(=O)C2C1C=CC(C(O)c1ccc3c(c1)OCO3)N2Nc1ccc(Cl)cc1Cl` (stereo not given), for which the z-score was -0.713 in experiment [1]; -0.638 in experiment [2]; -1.22 in [3]; -2.41 in [4]; -1.99 in experiment [5]; -2.87 in [6]. For the same molecule, the z-score in experiment [7] was -0.748 (inactive); in experiment [8], -0.103; in [9], -0.339; in [10] it was -0.233 (inactive).
As for `CN(C)CCCN1C(=O)[C@@]2(Cc3ccccc31)c1ccccc1C(=O)N(Cc1ccccc1)[C@H]2c1ccc(CO)cc1`, the z-score in [1] was 0.483; in experiment [2], 1.16; in [3], 0.128; in [4] it was 0.38; in experiment [5], -2.79; in experiment [6], 0.343. Further, the z-score in experiment [7] is -0.407 (inactive); in experiment [8], -0.484; in [9] it was -1.28; in [10], 0.726 (inactive).
For the molecule `O=C1O[C@H](c2ccccc2)[C@H](c2ccccc2)N2[C@H]1[C@@H](C(=O)N1CCCCCCC1)[C@]1(C(=O)Nc3ccccc31)[C@H]2c1ccc(O)cc1`, the z-score in [1] was 0.416; in experiment [2], 0.759; in experiment [3], 0.757; in [4], -1.81; in experiment [5], -2.71; in experiment [6], -1.65. For the same molecule, the z-score in experiment [7] was 0.123 (inactive); in experiment [8] it was -0.536; in [9], 0.385; in experiment [10] it was -1.52 (inactive).
For `COCC1=C([C@H](O)CCc2ccccc2)[C@H](CO)[C@@H]2C(=O)N(C)C(=O)[C@@H]2C1`, the z-score in [1] was 0.803; in experiment [2] it was -0.473; in [3], 0.693; in experiment [4] it was 0.347; in [5] it was -0.243; in [6], 0.618. The z-score in experiment [7] is -0.368 (inactive); in experiment [8], 0.442; in experiment [9] it was 0.341; in [10], -0.515 (inactive).
`C=CCC(OC(C)=O)[C@@H]1[C@@H](N(Cc2cccc3ccccc23)C(=O)c2ccc(C)cc2)c2cc(OCCCO)ccc2N1C(=O)c1ccc2ccccc2c1` (stereo not given in full): the z-score in experiment [1] was 0.93; in experiment [2] it was 1.08; in experiment [3], 2.15; in experiment [4], 0.577; in [5] it was 0.12; in [6], 2.37. Also, the z-score was 0.658 (inactive) in experiment [7], 0.102 in experiment [8], -0.796 in experiment [9] and 0.912 (inactive) in experiment [10].
In the case of `CCOC(=O)C1=CC[C@@H](c2ccccc2)N(S(=O)(=O)c2ccc(C)cc2)[C@H]1C=C(C)C`, the z-score in experiment [1] is -1.36; in experiment [2], -1.2; in experiment [3], -1.01; in [4], -1.33; in experiment [5], -0.89; in experiment [6] it was 4.57. Besides, the z-score in [7] is -0.638 (inactive); in [8], -1.01; in [9], -1.79; in experiment [10], 1.26 (inactive).
Regarding `O=C1O[C@H](c2ccccc2)[C@H](c2ccccc2)N2[C@H]1[C@@H](C(=O)N1CCN(c3ncccn3)CC1)[C@]1(C(=O)Nc3ccc(C#CCCO)cc31)[C@H]2c1ccc(OCCO)cc1`, the z-score in [1] is -0.696; in experiment [2] it was 0.404; in experiment [3], -0.53; in [4] it was -1.04; in [5], -0.284; in experiment [6] it was -0.838. The z-score in experiment [7] is 0.717 (inactive); in experiment [8], -0.883; in [9], -0.386; in experiment [10] it was 0.978 (inactive).
With `COc1ccccc1CN1C(=O)c2ccccc2[C@](Cc2ccccc2I)(C(=O)NCCN2CCOCC2)[C@@H]1c1ccc(CO)cc1`, the z-score was 0.0739 in experiment [1]; 0.937 in experiment [2]; 1.26 in experiment [3]; -1.17 in experiment [4]; -2.74 in [5]; 2.25 in experiment [6]. Also, the z-score in experiment [7] is 0.833 (inactive); in experiment [8] it was -0.673; in experiment [9], -0.454; in [10] it was -1.83 (inactive).
For the molecule `CC(C)N1CC=CC23O[C@@H]4C=CCOC(=O)[C@@H]4[C@H]2C(=O)N(CCCCCCO)[C@@H]3C1=O` (stereo not given in full), the z-score in experiment [1] was 0.0698; in experiment [2] it was 0.105; in experiment [3] it was -0.684; in experiment [4] it was 1.17; in [5] it was 0.255; in experiment [6] it was -0.202. Moreover, the z-score is -0.109 (inactive) in experiment [7], 0.0854 in experiment [8], -0.249 in experiment [9] and 0.64 (inactive) in [10].
